Screening results (PubChem)
The list is not random: actives were taken first. Their share in the collection is about 1.2%.
NR1D1 modulator – Rev-erb alpha (human) modulation; activity, % at 10 µM; Rev-erbα–FITC-DNA binding, fluorescence polarization, 90 min; P20393; actives 0.79% (n = 370,000);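 active = activity above about 14%, limit read from the data; passing the limit was not always enough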
Target sequence (P20393 whole entry, looked up): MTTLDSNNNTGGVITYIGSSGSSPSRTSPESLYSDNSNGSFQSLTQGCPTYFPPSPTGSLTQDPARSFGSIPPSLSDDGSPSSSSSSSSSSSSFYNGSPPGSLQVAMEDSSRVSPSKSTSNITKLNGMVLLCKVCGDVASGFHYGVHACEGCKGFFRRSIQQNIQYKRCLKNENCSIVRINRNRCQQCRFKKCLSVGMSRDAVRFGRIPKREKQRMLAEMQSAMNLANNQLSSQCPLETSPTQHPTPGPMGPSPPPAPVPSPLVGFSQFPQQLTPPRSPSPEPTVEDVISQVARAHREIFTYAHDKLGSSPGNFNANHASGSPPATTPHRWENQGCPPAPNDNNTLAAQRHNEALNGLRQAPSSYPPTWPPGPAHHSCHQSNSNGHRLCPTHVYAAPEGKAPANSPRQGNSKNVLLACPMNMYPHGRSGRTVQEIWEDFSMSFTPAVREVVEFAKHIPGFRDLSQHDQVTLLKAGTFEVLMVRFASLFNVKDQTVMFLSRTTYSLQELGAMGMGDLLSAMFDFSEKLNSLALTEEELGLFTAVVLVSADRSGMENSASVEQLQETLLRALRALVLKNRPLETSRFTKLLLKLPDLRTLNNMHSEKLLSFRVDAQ
PKA-R1A activ – activators of PKA-R1A complex | P00514+P68181 | PKA-R1A dissociation, Cy5-IP20 fluorescence polarization; scaled: DMSO 0%, 113 µM cGMP 100% | activation, % at 11.4 µM | actives 0.083% (n = 340,000) | AID 504707;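 active = percent activation above the mean of all tested compounds plus 3 SD, cut at about 19% in these data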;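 also: higher means more PKAc released from R1A so a rise in polarization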
PKA-R2B activ – activates the human PKA-R2B holoenzyme complex; P22694+P31323; PKA-R2B holoenzyme dissociation, Cy5-IP20 fluorescence polarization; R2B truncated from residue 108, S112A mutant; 0% DMSO only, 100% 113 µM cGMP; activation, % at 11.4 µM; actives 0.079% (n = 340,000);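 active = activation above a cutoff set at the mean over all compounds plus 3 SD, cut at about 18% in these data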;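 also: higher means more holoenzyme dissociation and a rise in polarization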
PG9 Ab binder – binds the HIV-1 gp120 antibody PG9; TR-FRET gp120-PG9 antibody binding; actives 0.43% (n = 360,000); inhibition, % at 6.7 µM; AID 624416; in the data active = inhibition above about 8.5%
NR1D1 mod conf – Rev-erb alpha (human) modulation, hit confirmation | shares compounds with NR1D1 modulator | Rev-erb alpha FITC-DNA binding, fluorescence polarization, 90 min | activation, % at 25 µM | actives 61% (n = 3,000);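 active = activation at or above a set limit, or at least 3 SD above the negative control mean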
RORg counter – affects RORgamma DNA binding in a Rev-erb alpha counter-screen. shares compounds with NR1D1 modulator. purified RORgamma protein-FITC-DNA binding, fluorescence polarization. IC50, µM. actives 8% (n = 910);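 active = Compounds whose fitted half-maximal concentration for disrupting protein-DNA binding is below 10 micromolar; the record names Rev-erb in its text, so the target is in doubt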
Hits are given with their value; – = inactive; · = no result shown; ! = repeats disagree.

SMILES	NR1D1 modulator	PKA-R1A activ	PKA-R2B activ	PG9 Ab binder	NR1D1 mod conf	others
O=C(NCc1ccccc1Cl)c1cccc2c1C(=O)c1ccc(-c3ccc(OC(F)(F)F)cc3)cc1S2(=O)=O	·	–	–	·	·
O=S(=O)(c1ccc(F)cc1)N1CCN(c2ccc(F)cc2)CC1	–	–	–	–	·
COC(=O)[C@]12C=CCN1[C@@H](c1ccc(C(F)(F)F)cc1)c1c(c3ccccc3n1S(=O)(=O)c1ccc(C)cc1)C2	–	·	·	·	·
CCCc1cc2c(=O)c(-c3nc4ccccc4s3)c(COCC(=O)O)oc2cc1O	30	–	–	–	–
COc1ccccc1NC(=O)Cn1c(=O)n(-c2ccccc2)c(=O)c2oc3ccccc3c21	20	–	–	–	23
CCC(=O)Nc1sc(C(=O)Nc2ccccc2OC)c(C)c1C(=O)OC	42	–	–	–	–
CCOC(=O)c1ccc2nc(Nc3nc4ccc(F)cc4s3)sc2c1	35	–	–	–	31	RORg counter=–
COc1cccc(-c2nc(CS(=O)(=O)CC(=O)NCc3ccc(Cl)cc3)c(C)o2)c1	29	–	–	–	32	RORg counter=–
CCOc1ccccc1NC(=O)CSC1=C(C#N)C(c2ccco2)C(C(=O)Nc2nc3ccccc3s2)=C(C)N1 (stereo not given)	66	–	–	–	54	RORg counter=–
Cc1nn(-c2ccc(F)cc2)c2nc(N)c(C#N)c(-c3cccs3)c12	80	–	–	–	45
Cc1cc(C)c2c(C)c(C(=O)NCc3ccc(S(N)(=O)=O)cc3)oc2c1	28	–	–	–	20
COC(=O)[C@]12C[C@H](CC(=O)N3CCSCC3)C(=O)N(CCc3ccc(OC)c(OC)c3)C1=C[C@H](C(C)(C)C)O[C@@H]2C	–	·	·	·	·
N#CCCN1CCCc2cc(N=Nc3ccc(C(F)(F)F)cc3)ccc21	18	·	·	–	22
CCc1sc2nc(SCC(=O)Nc3cc(C)on3)n(-c3cccc(OC)c3)c(=O)c2c1C	34	–	–	–	22
COC(=O)CN1CCN(C(=O)c2csc(N3CCOCC3)n2)CC1	–	·	·	·	·
COc1ccc(CN(CCN2CCOCC2)C(=O)c2cc(F)cc(F)c2)cc1OC	–	·	·	·	·
COC(=O)[C@H](C(C)C)N(CCc1cn(Cc2ccc(C)cc2)nn1)S(=O)(=O)c1ccc(F)cc1Br	–	·	·	·	·
CC(=O)Nc1nc(CC(C)C)cc2c1c(=O)oc1ccccc12	27	–	–	–	–
COC(=O)[C@]12C[C@H](CC(=O)NCCCN3CCCC3=O)C(=O)N(Cc3ccco3)C1=C[C@H](C(C)(C)C)O[C@@H]2C	–	·	·	·	·
O=c1c(Cl)c(Nc2cccc(Cl)c2)cnn1-c1nc2ccccc2s1	19	–	–	–	–
COC[C@@H]1CCCN1c1cccc2c1S(=O)(=O)N1CC[C@H](C1)O2	–	·	·	·	·
CCCNC(=O)/C(C#N)=C1\N=C(NC(=O)c2cccs2)c2ccccc21	30	–	–	–	21
N#Cc1c2n(c3c(=O)n(CC(=O)c4ccc(Br)cc4)cnc13)CCCC2	–	–	–	–	·
C=CCN1C(=O)[C@@H](CC(=O)N2CCN(C(=O)c3ccco3)CC2)[C@]2(C(=O)OCC)CCCCC/C=C/12	–	·	·	·	·
CCNC(=O)C[C@H]1CC[C@H]2[C@@H](COc3ccc(NC(=O)Nc4ccccc4)cc3C(=O)N2C)O1	34	·	·	·	13
SMILES	NR1D1 modulator	PKA-R1A activ	PKA-R2B activ	PG9 Ab binder	NR1D1 mod conf	others
Cc1cccc(OCCC(=O)OC(C)C(=O)Nc2ccc(Cl)cn2)c1 (stereo not given)	–	–	–	–	·
O=S(=O)(c1ccc2nc(N3CCN(c4ccc(F)cc4)CC3)ccc2c1)N1CCCCC1	36.9	–	–	–	27.0
C=CCn1c(SCC(=O)Nc2cc(C)on2)nc2sc3c(c2c1=O)CCCC3	–	–	–	–	·
COc1ccc(Cl)cc1S(=O)(=O)N1CCN(C(=O)CSc2nc3ccccc3nc2N2CCCC2)CC1	–	·	·	·	·
CCCCN(CC)S(=O)(=O)c1ccc(C(=O)N=c2sc3cc(NC(C)=O)ccc3n2C)cc1	–	–	–	–	·
O=[N+]([O-])c1cc(-c2cnc3ccccc3n2)ccc1Cl	93	–	–	–	68	RORg counter=–
Cc1nc(NC(=O)c2ccc(Cl)cc2)sc1Cc1ccc2c(c1)OCO2	30	–	–	–	–
Cc1cc(Br)cn2c(Cc3ccccc3C(F)(F)F)c(-c3ccccc3)nc12	22	·	·	–	11
Cc1ccc(CSc2nnc(-c3cc(-c4ccc(F)cc4)n[nH]3)n2N)cc1	–	·	·	·	·
CCCNC(=O)CS(=O)(=O)Cc1nc(-c2cccc(OC)c2)oc1C	–	–	–	–	·
Cc1cccc(-c2nnc(SCC(=O)Nc3ccc(-c4nc5ccc(C)cc5s4)cc3)n2Cc2ccco2)c1	–	·	·	·	·
O=C(CSc1nc2c(c(C(F)(F)F)n1)CCc1ccccc1-2)NCc1ccco1	–	–	–	–	·
N#Cc1cc2ccccc2nc1SCC(=O)Nc1ccc(S(=O)(=O)N2CCCC2)cc1	30	–	–	–	24
CN(Cc1ccccc1)S(=O)(=O)c1cccc(C(=O)OCc2ccccc2Cl)c1	–	·	·	·	·
O=C1c2ccccc2NC(c2ccc(Cl)cc2Cl)N1O (stereo not given)	–	–	–	–	·
COC(CNC(=O)c1ccc2nc(-c3cccs3)c(-c3cccs3)nc2c1)OC	27	–	–	–	–
CCCc1nc2sc(C(=O)OCC)c(N)c2c2c1COC(C)(C)C2	48	–	–	–	25
CC(=O)c1ccc(N2CCN(S(=O)(=O)c3ccc4c(c3)CC(C)N4C(=O)C3CC3)CC2)cc1 (stereo not given)	31	–	–	–	24
O=C(Nc1cc(Cl)cc(Cl)c1)Nc1cnccn1	12	–	–	–	–
Cc1ccc(O)c(Nc2nc(-c3ccccc3)nc3ccccc23)c1	–	–	–	–	·
CCC(C)(C)C1CCc2c(sc(NC(=O)c3cccs3)c2C(N)=O)C1 (stereo not given)	29	–	–	–	–
NS(=O)(=O)c1ccc(CCNC(=O)c2ccc3c(c2)N(Cc2ccccc2)CCS3)cc1	39	–	–	–	–
COC(=O)c1ccc(Cn2ccc3ccc(-c4ccc5ccn(C(=O)C6CCCCC6)c5c4)cc32)cc1	25	·	·	·	34	RORg counter=–
CSc1ncccc1C(=O)OCC(=O)c1ccc2c(c1)NC(=O)CO2	40	–	–	–	–
CCCNC(=O)C[C@H]1CC[C@H]2[C@@H](COc3ccc(NC(=O)Nc4ccc(C#N)cc4)cc3C(=O)N2C)O1	36	·	·	·	19
SMILES	NR1D1 modulator	PKA-R1A activ	PKA-R2B activ	PG9 Ab binder	NR1D1 mod conf	others
Cc1cc(NC(=O)c2cncc(Br)c2)no1	–	–	–	–	·
COC(=O)c1cnn(-c2ccc(F)cc2F)c1/C=N/NC(=S)Nc1ccccc1	–	·	·	·	·
COC(=O)c1ccc2nc(Nc3nc4c(F)cc(F)cc4s3)sc2c1	38	–	–	–	33	RORg counter=–
COC(=O)c1ccc(NC(=O)c2ccc3c(c2)C(=O)N(Cc2cccnc2)C3=O)cc1	–	–	–	–	·
COc1cccc(-n2c(SCC(=O)Nc3cc(C)on3)nc3ccccc3c2=O)c1	–	–	–	–	·
COCCN1C(=O)C2=C(C1=O)C1N(C)c3ccccc3[C@@]13C[C@@H](CO)N(C(C)=O)C3=N2 (stereo not given in full)	–	·	·	·	·
